By inhibition is commonly meant the drop in the measured response relative to a control, in per cent.

Structures are written as SMILES.

In the first experiment the target is T1, Serine/threonine-protein kinase D2 (Homo sapiens) (UniProt Q9BZL6).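 Also: mean value of PRKD2 inhibition, from the GSK PKIS screening panel.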
T1 sequence (whole entry): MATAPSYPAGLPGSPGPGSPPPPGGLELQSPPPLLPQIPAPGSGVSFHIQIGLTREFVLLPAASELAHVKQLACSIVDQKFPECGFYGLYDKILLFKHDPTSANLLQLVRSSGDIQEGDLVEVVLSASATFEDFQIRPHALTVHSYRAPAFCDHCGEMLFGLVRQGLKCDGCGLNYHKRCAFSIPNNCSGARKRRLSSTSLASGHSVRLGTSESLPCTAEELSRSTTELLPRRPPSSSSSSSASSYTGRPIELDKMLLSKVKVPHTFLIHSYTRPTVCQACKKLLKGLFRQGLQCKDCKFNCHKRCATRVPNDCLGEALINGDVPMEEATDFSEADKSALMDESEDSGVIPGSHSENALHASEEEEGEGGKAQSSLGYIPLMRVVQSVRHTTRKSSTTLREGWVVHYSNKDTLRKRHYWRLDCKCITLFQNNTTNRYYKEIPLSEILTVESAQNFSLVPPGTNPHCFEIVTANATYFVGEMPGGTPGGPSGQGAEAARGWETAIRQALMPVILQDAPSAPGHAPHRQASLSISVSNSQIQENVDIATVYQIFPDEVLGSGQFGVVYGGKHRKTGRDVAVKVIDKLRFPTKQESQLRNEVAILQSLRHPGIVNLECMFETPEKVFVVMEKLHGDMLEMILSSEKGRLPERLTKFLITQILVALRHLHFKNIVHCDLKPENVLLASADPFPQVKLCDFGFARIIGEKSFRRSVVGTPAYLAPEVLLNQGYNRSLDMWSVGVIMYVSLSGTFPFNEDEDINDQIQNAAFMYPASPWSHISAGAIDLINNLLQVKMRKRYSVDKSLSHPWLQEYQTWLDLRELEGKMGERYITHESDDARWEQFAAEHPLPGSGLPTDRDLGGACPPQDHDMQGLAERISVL
The following applies: at 1 µM.
Take `COC(=O)c1cncc(/C=C/c2c(C)cc(O)cc2C)c1`: the inhibition was determined as 4%. Turning to `Cc1ccc(Nc2ccnc(Nc3cccc(C(N)=O)c3)n2)cc1O`, the inhibition stood at 10.1%. Regarding `Nc1ccc(C#Cc2cncnc2Nc2ccc(OCc3cccc(F)c3)c(Cl)c2)cc1`, the inhibition amounted to 2.21%.

Regarding `CN(C)C(=O)O[C@@H]1CN[C@@H](C#Cc2cc3ncnc(Nc4ccc(OCc5cccc(F)c5)c(Cl)c4)c3s2)C1`, the inhibition is 5.06%. In the case of `NS(=O)(=O)c1ccc(N/N=C2\C(=O)Nc3ccc(Cl)cc32)cc1`, the inhibition stood at 5.28%. As for `Cc1nc(-c2ccccc2)n2nc(NCCCN3CCOCC3)ncc12`, the inhibition worked out at 2.01%.

With `CCOc1nccc2c1nc(-c1nonc1N)n2CC`, the inhibition amounted to 1.39%.

For `O=S(=O)(CCOCc1ccc(-c2ccc3ncnc(Nc4ccc(OCc5cccc(F)c5)c(Cl)c4)c3c2)o1)c1ccccc1`, the inhibition is 2.14%. `NC(=O)c1cccc(Nc2nccc(Nc3cccc(F)c3)n2)c1`: the inhibition was 0.2%. Consider `C[C@@H](Oc1cc(-n2cnc3ccc(OCC4CCN(C)CC4)cc32)sc1C(N)=O)c1ccccc1C(F)(F)F`, for which the inhibition came to 22.1%.

Take `FC(F)(F)c1ccc(-c2nn3ncccc3c2-c2ccnc(Nc3ccc4c(c3)OCCO4)n2)cc1`: the inhibition was 3.07%.

For the molecule `Cc1cc(-c2ccccn2)cc(C)c1/C=C/c1cncc(-c2nn[nH]n2)c1`, the inhibition worked out at 12.2%.

Turning to `COc1ccc2ncnc(Nc3ccc(OCc4ccccc4)cc3)c2c1`, the inhibition is 2.88%.

Regarding `CN(C)CCCn1c(-c2nonc2N)nc2cnccc21`, the inhibition amounted to 5.95%.

For the molecule `[O-][S+]1CCN(Cc2ccc(-c3ccc4ncnc(Nc5ccc(OCc6ccccc6)c(Cl)c5)c4c3)o2)CC1`, the inhibition was determined as 1.77%. The same measure, in the same setting: the figure for `OCc1ccc(-c2nc(-c3ccccn3)c(-c3ccc4c(c3)OCO4)[nH]2)cc1` is 9.51%; for `COc1cc(Nc2nccc(-c3cnn4ncccc34)n2)cc(OC)c1` it is 15.9%.

The next experiment addresses T2, Serine/threonine-protein kinase D3 (Homo sapiens) (UniProt O94806).
T2 sequence (whole entry): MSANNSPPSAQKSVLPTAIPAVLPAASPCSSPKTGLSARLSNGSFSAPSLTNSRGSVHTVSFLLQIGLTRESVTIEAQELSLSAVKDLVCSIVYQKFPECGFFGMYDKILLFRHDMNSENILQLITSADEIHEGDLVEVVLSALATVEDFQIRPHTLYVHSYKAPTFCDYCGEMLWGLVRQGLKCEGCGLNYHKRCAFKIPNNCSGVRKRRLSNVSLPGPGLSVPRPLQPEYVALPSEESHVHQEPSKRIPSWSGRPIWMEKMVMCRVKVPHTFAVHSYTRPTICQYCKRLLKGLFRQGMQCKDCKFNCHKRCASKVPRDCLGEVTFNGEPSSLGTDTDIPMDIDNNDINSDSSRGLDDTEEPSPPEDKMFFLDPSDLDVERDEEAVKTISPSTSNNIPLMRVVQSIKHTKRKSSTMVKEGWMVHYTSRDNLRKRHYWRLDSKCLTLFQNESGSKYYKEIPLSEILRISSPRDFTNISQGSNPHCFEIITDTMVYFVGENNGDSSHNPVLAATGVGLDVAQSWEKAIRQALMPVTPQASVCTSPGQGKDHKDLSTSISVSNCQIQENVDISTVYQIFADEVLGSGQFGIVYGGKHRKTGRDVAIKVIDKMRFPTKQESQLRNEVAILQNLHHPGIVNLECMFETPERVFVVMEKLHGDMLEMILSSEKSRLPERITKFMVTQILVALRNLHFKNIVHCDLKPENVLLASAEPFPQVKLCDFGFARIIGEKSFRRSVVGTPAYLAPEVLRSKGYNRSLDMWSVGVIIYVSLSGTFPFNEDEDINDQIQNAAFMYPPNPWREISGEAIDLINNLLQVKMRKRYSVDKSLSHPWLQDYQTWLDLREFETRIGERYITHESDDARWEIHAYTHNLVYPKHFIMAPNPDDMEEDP
The settings on record: at 0.1 µM.
In the case of `CS(=O)(=O)CCNCc1nc(-c2ccc3ncnc(Nc4ccc(OCc5cccc(C(F)(F)F)c5)cc4)c3c2)cs1`, the inhibition is 0.92%. For `Nc1nccc(-c2c(-c3ccc(F)cc3)ncn2CCCN2CCOCC2)n1`, the inhibition came to 4.8%. Turning to `NS(=O)(=O)c1ccc(Nc2cc(-c3cccc(O)c3)n[nH]2)cc1`, the inhibition came out at 6.55%. With `NS(=O)(=O)c1cccc(Nc2cc(-c3ccc(F)cc3)n[nH]2)c1`, the inhibition amounted to 2.9%. Regarding `Cc1ccc2c(-c3ccnc(Nc4ccc5c(c4)OCCO5)n3)c(-c3ccc(C(F)(F)F)cc3)nn2n1`, the inhibition stood at 1.2%. In the case of `Cc1cc(O)cc(C)c1/C=C/c1cncc(C(=O)N(C)C)c1`, the inhibition is 6.37%.

As for `CN(C)c1cc2c(Nc3ccc4c(cnn4Cc4ccccc4)c3)ncnc2cn1`, the inhibition worked out at 3.24%. On the same count and under the same terms, to `COC(=O)c1ccc2c(c1)C(=Cc1cc(Br)c(O)c(Br)c1)C(=O)N2` belongs 4.47%. Still for that read-out and setting: to `Nc1nccc(-c2c(-c3ccc(F)cc3)nn3cc(C(F)(F)F)ccc23)n1` belongs 0.99%; to `COc1cccc(-n2nc(C)c3c(N/N=C(\C)c4ccncc4)ncnc32)c1`, -0.64%. On the same count and under the same terms, the figure for `Cc1cc(Cl)cc2c1NC(=O)C2=NNc1ccc(S(N)(=O)=O)cc1` is 2.25%; for `Cc1ccc(O)cc1Nc1ccnc2ccc(S(C)(=O)=O)cc12` it is 6.86%. For `COc1cccc(-n2ncc3c(N/N=C/c4ccc(S(C)(=O)=O)cc4)ncnc32)c1`, the inhibition is -6.98%.

Turning to `NS(=O)(=O)c1ccc(-c2cc3ccncc3cc2OCc2ccccc2)cc1`, the inhibition turned out to be 2.31%.

For `Cc1ccc2c(c1)/C(=N/Nc1ccc(S(N)(=O)=O)cc1)C(=O)N2`, the inhibition amounted to 0.87%. On to `CCCN1CCCC(c2ccc(Nc3nc(Nc4cc(F)ccc4C(N)=O)c4cc[nH]c4n3)c(OC)c2)C1` (centres undefined), for which the inhibition is 19.6%. Still for that read-out and setting: to `COC(=O)c1cncc(/C=C/c2c(C)cc(O)cc2C)c1` belongs 4.31%; to `Cc1ccc(Nc2ccnc(Nc3cccc(C(N)=O)c3)n2)cc1O`, -0.05%.

Consider `Nc1ccc(C#Cc2cncnc2Nc2ccc(OCc3cccc(F)c3)c(Cl)c2)cc1`, for which the inhibition was 2.59%. In the case of `CN(C)C(=O)O[C@@H]1CN[C@@H](C#Cc2cc3ncnc(Nc4ccc(OCc5cccc(F)c5)c(Cl)c4)c3s2)C1`, the inhibition is 1.06%. Regarding `NS(=O)(=O)c1ccc(N/N=C2\C(=O)Nc3ccc(Cl)cc32)cc1`, the inhibition is 3.58%. Same read-out and setting: the figure for `Cc1nc(-c2ccccc2)n2nc(NCCCN3CCOCC3)ncc12` is 1.88%. In the case of `CCOc1nccc2c1nc(-c1nonc1N)n2CC`, the inhibition is 3.3%. On to `O=S(=O)(CCOCc1ccc(-c2ccc3ncnc(Nc4ccc(OCc5cccc(F)c5)c(Cl)c4)c3c2)o1)c1ccccc1`, for which the inhibition was determined as 1.07%. Turning to `NC(=O)c1cccc(Nc2nccc(Nc3cccc(F)c3)n2)c1`, the inhibition worked out at 0.7%. Turning to `C[C@@H](Oc1cc(-n2cnc3ccc(OCC4CCN(C)CC4)cc32)sc1C(N)=O)c1ccccc1C(F)(F)F`, the inhibition was -0.13%. Consider `FC(F)(F)c1ccc(-c2nn3ncccc3c2-c2ccnc(Nc3ccc4c(c3)OCCO4)n2)cc1`, for which the inhibition was -0.32%.

These data come from ChEMBL document CHEMBL1961873, “Compounds: GSK PKIS; Assays: Nanosyn kinase panel” (2012).
